Drawing on article PMC7862700, “An all-to-all approach to the identification of sequence-specific readers for epigenetic DNA modifications on cytosine”, this text covers binding signal for 40 sequences.

The first assay addresses T1, ERG (Homo sapiens, UniProt P11308 1-479).
T1 sequence: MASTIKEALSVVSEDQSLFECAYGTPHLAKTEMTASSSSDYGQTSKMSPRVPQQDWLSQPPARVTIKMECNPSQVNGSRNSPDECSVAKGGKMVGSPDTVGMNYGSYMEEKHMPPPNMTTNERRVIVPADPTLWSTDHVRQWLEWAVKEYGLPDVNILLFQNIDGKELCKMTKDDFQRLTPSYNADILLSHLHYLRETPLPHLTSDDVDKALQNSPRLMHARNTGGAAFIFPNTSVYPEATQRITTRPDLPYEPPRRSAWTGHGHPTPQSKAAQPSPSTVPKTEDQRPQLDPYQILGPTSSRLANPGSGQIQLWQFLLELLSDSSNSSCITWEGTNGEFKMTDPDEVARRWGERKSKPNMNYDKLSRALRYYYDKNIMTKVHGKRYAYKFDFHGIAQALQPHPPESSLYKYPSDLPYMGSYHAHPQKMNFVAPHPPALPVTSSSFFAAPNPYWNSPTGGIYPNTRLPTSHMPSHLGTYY
Put plainly: DAPPL (digital affinity profiling via proximity ligation, sequencing); 10 mM Tris-HCl pH 7.5, 50 mM NaCl, 1 mM DTT, 4% glycerol, room temperature, 30 min; GST-TFs on glutathione beads, 16-mer random dsDNA library, 0.1% formaldehyde crosslink after washing; high values mean tight binding. The following applies: protein: recombinant; tags: N-terminal GST; dsDNA, one strand shown. Put shortly:
(§1)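 Human transcription factors fused to GST were expressed in yeast, captured on glutathione beads, given DNA barcodes and pooled with a GST-only negative control. Pools were incubated with 200 nmole of a 16-mer random double-stranded DNA library in Tris/NaCl/DTT/glycerol buffer at room temperature for 30 min. They were then washed, crosslinked with 0.1% formaldehyde, proximity-ligated (BsaI/T4 ligase, 1 h, 37 °C), PCR-amplified and sequenced on an Illumina NextSeq500. Binding signal is each 6-mer's read frequency for a factor divided by its frequency for the GST control.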
Turning to ACCTAA, the binding signal is 1.13 fold enrichment (6-mer frequency, TF over GST control).

For CTACAC, the binding signal is 1.34 fold enrichment (6-mer frequency, TF over GST control).

For TATCCA, the binding signal is 1.22 fold enrichment (6-mer frequency, TF over GST control).

For GATTAC, the binding signal is 1.12 fold enrichment (6-mer frequency, TF over GST control).

As to GACTTC, the binding signal is 2.84 fold enrichment (6-mer frequency, TF over GST control).

Turning to TATAAA, the binding signal was 1.18 fold enrichment (6-mer frequency, TF over GST control).

Consider CACGAT, for which the binding signal was 1.24 fold enrichment (6-mer frequency, TF over GST control).

Turning to TTATGA, the binding signal was 1.08 fold enrichment (6-mer frequency, TF over GST control).

In the case of TAGCTT, the binding signal is 1.17 fold enrichment (6-mer frequency, TF over GST control).

In the case of TATTCA, the binding signal is 1.29 fold enrichment (6-mer frequency, TF over GST control).

ACCTCT: the binding signal was 1.41 fold enrichment (6-mer frequency, TF over GST control).

Take TCCCCC: the binding signal is 1.48 fold enrichment (6-mer frequency, TF over GST control).

With TCGACA, the binding signal is 1.35 fold enrichment (6-mer frequency, TF over GST control).

As to AGTATT, the binding signal is 1.2 fold enrichment (6-mer frequency, TF over GST control).

On to ATGTTA, for which the binding signal is 1.22 fold enrichment (6-mer frequency, TF over GST control).

With CATTTG, the binding signal was 1.21 fold enrichment (6-mer frequency, TF over GST control).

GCACTT: the binding signal was 1.93 fold enrichment (6-mer frequency, TF over GST control).

TCACTC: the binding signal is 1.18 fold enrichment (6-mer frequency, TF over GST control).

For CCCGCT, the binding signal was 1.3 fold enrichment (6-mer frequency, TF over GST control).

For the sequence ATTAAT, the binding signal was 1.21 fold enrichment (6-mer frequency, TF over GST control).

Take AACTAC: the binding signal was 1.5 fold enrichment (6-mer frequency, TF over GST control).

As for ACTTTC, the binding signal was 1.46 fold enrichment (6-mer frequency, TF over GST control).

On to CATTTA, for which the binding signal was 1.25 fold enrichment (6-mer frequency, TF over GST control).

As for GCTCTC, the binding signal was 1.42 fold enrichment (6-mer frequency, TF over GST control).

GCTTTA: the binding signal was 1.05 fold enrichment (6-mer frequency, TF over GST control).

CCTGAT: the binding signal was 1.42 fold enrichment (6-mer frequency, TF over GST control).

For ATTCCT, the binding signal is 1.27 fold enrichment (6-mer frequency, TF over GST control).

In the case of AGTGCT, the binding signal is 1.37 fold enrichment (6-mer frequency, TF over GST control).

In the case of AGCAAT, the binding signal was 1.11 fold enrichment (6-mer frequency, TF over GST control).

In the case of TTTTTC, the binding signal was 1.14 fold enrichment (6-mer frequency, TF over GST control).

With ATGCTA, the binding signal is 1.27 fold enrichment (6-mer frequency, TF over GST control).

Take CAAGAT: the binding signal was 1.05 fold enrichment (6-mer frequency, TF over GST control).

Turning to CTTTAT, the binding signal is 1.16 fold enrichment (6-mer frequency, TF over GST control).

With TCTAAT, the binding signal was 1.17 fold enrichment (6-mer frequency, TF over GST control).

In the case of AGCTTA, the binding signal was 1.13 fold enrichment (6-mer frequency, TF over GST control).

On to TTGAAT, for which the binding signal was 1.1 fold enrichment (6-mer frequency, TF over GST control).

CAATAT: the binding signal is 1.2 fold enrichment (6-mer frequency, TF over GST control).

Regarding TTAAAC, the binding signal is 1.25 fold enrichment (6-mer frequency, TF over GST control).

AATTCG: the binding signal was 1.3 fold enrichment (6-mer frequency, TF over GST control).

Turning to TGACCC, the binding signal is 1.4 fold enrichment (6-mer frequency, TF over GST control).

The target in another assay is ELF1 (Homo sapiens, UniProt P32519 1-619). The assay is described as above. The following applies: protein: recombinant; tags: N-terminal GST; dsDNA, one strand shown. Put shortly: as §1
ELF1, sequence (P32519 whole entry): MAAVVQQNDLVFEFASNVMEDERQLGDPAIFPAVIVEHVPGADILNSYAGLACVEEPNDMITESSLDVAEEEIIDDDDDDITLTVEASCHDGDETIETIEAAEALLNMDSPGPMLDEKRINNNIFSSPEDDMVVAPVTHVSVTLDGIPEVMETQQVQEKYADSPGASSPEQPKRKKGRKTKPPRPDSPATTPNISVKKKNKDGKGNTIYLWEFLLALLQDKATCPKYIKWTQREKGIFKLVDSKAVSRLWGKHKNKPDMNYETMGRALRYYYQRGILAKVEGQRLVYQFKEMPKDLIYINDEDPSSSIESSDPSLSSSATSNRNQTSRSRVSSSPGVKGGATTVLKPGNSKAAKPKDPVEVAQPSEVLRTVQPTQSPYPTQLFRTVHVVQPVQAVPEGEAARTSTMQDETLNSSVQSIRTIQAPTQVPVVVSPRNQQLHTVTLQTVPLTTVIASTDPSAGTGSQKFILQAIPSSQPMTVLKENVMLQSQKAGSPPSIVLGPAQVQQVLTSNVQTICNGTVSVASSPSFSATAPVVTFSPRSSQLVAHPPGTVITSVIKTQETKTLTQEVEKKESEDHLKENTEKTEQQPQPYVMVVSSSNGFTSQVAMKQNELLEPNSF
ACCTAA: the binding signal was 1.18 fold enrichment (6-mer frequency, TF over GST control).

For the sequence CTACAC, the binding signal was 1.33 fold enrichment (6-mer frequency, TF over GST control).

TATCCA: the binding signal was 1.29 fold enrichment (6-mer frequency, TF over GST control).

Take GATTAC: the binding signal is 1.07 fold enrichment (6-mer frequency, TF over GST control).

GACTTC: the binding signal is 2.36 fold enrichment (6-mer frequency, TF over GST control).

For TATAAA, the binding signal was 1.21 fold enrichment (6-mer frequency, TF over GST control).

As for CACGAT, the binding signal is 1.27 fold enrichment (6-mer frequency, TF over GST control).

TTATGA: the binding signal was 1.19 fold enrichment (6-mer frequency, TF over GST control).

With TAGCTT, the binding signal is 1.21 fold enrichment (6-mer frequency, TF over GST control).

Regarding TATTCA, the binding signal is 1.38 fold enrichment (6-mer frequency, TF over GST control).

For ACCTCT, the binding signal was 1.47 fold enrichment (6-mer frequency, TF over GST control).

Consider TCCCCC, for which the binding signal is 1.58 fold enrichment (6-mer frequency, TF over GST control).

As to TCGACA, the binding signal was 1.38 fold enrichment (6-mer frequency, TF over GST control).

For the sequence AGTATT, the binding signal is 1.14 fold enrichment (6-mer frequency, TF over GST control).

On to ATGTTA, for which the binding signal is 1.22 fold enrichment (6-mer frequency, TF over GST control).

Consider CATTTG, for which the binding signal was 1.24 fold enrichment (6-mer frequency, TF over GST control).

With GCACTT, the binding signal was 1.77 fold enrichment (6-mer frequency, TF over GST control).

Consider TCACTC, for which the binding signal is 1.34 fold enrichment (6-mer frequency, TF over GST control).

As to CCCGCT, the binding signal was 1.44 fold enrichment (6-mer frequency, TF over GST control).

For ATTAAT, the binding signal was 1.23 fold enrichment (6-mer frequency, TF over GST control).

Regarding AACTAC, the binding signal is 1.45 fold enrichment (6-mer frequency, TF over GST control).

As for ACTTTC, the binding signal is 1.63 fold enrichment (6-mer frequency, TF over GST control).

As to CATTTA, the binding signal was 1.27 fold enrichment (6-mer frequency, TF over GST control).

Consider GCTCTC, for which the binding signal was 1.47 fold enrichment (6-mer frequency, TF over GST control).

Take GCTTTA: the binding signal was 1.09 fold enrichment (6-mer frequency, TF over GST control).

With CCTGAT, the binding signal was 1.38 fold enrichment (6-mer frequency, TF over GST control).

On to ATTCCT, for which the binding signal was 1.42 fold enrichment (6-mer frequency, TF over GST control).

As to AGTGCT, the binding signal was 1.4 fold enrichment (6-mer frequency, TF over GST control).

On to AGCAAT, for which the binding signal is 1.18 fold enrichment (6-mer frequency, TF over GST control).

Turning to TTTTTC, the binding signal is 1.22 fold enrichment (6-mer frequency, TF over GST control).

Consider ATGCTA, for which the binding signal is 1.23 fold enrichment (6-mer frequency, TF over GST control).

For the sequence CAAGAT, the binding signal was 1.06 fold enrichment (6-mer frequency, TF over GST control).

Turning to CTTTAT, the binding signal was 1.17 fold enrichment (6-mer frequency, TF over GST control).

As to TCTAAT, the binding signal is 1.14 fold enrichment (6-mer frequency, TF over GST control).

Turning to AGCTTA, the binding signal was 1.11 fold enrichment (6-mer frequency, TF over GST control).

For TTGAAT, the binding signal is 1.12 fold enrichment (6-mer frequency, TF over GST control).

On to CAATAT, for which the binding signal is 1.28 fold enrichment (6-mer frequency, TF over GST control).

As to TTAAAC, the binding signal is 1.23 fold enrichment (6-mer frequency, TF over GST control).

For AATTCG, the binding signal was 1.29 fold enrichment (6-mer frequency, TF over GST control).

Turning to TGACCC, the binding signal is 1.43 fold enrichment (6-mer frequency, TF over GST control).

For the next assay, the target named is T2, EHF (Homo sapiens, UniProt Q9NZC4 1-300).
T2 sequence: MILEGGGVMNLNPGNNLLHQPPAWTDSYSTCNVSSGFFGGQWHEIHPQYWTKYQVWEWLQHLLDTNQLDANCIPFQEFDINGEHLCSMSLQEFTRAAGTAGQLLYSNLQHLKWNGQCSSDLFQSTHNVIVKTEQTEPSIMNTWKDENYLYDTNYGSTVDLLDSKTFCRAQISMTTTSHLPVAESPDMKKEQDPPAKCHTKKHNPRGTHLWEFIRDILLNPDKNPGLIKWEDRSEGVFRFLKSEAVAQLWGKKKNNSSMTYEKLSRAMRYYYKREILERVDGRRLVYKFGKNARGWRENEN
Described as above. The following applies: protein: recombinant; tags: N-terminal GST; dsDNA, one strand shown. A digest of the protocol:
as §1
In the case of ACCTAA, the binding signal was 1.12 fold enrichment (6-mer frequency, TF over GST control).

For CTACAC, the binding signal was 1.36 fold enrichment (6-mer frequency, TF over GST control).

On to TATCCA, for which the binding signal is 1.26 fold enrichment (6-mer frequency, TF over GST control).

As to GATTAC, the binding signal is 1.12 fold enrichment (6-mer frequency, TF over GST control).

Consider GACTTC, for which the binding signal is 2.51 fold enrichment (6-mer frequency, TF over GST control).

With TATAAA, the binding signal was 1.28 fold enrichment (6-mer frequency, TF over GST control).

As for CACGAT, the binding signal is 1.32 fold enrichment (6-mer frequency, TF over GST control).

As to TTATGA, the binding signal is 1.16 fold enrichment (6-mer frequency, TF over GST control).

Regarding TAGCTT, the binding signal was 1.21 fold enrichment (6-mer frequency, TF over GST control).

TATTCA: the binding signal is 1.32 fold enrichment (6-mer frequency, TF over GST control).

Regarding ACCTCT, the binding signal is 1.37 fold enrichment (6-mer frequency, TF over GST control).

TCCCCC: the binding signal was 1.52 fold enrichment (6-mer frequency, TF over GST control).

Consider TCGACA, for which the binding signal is 1.21 fold enrichment (6-mer frequency, TF over GST control).

Consider AGTATT, for which the binding signal is 1.15 fold enrichment (6-mer frequency, TF over GST control).

As to ATGTTA, the binding signal was 1.23 fold enrichment (6-mer frequency, TF over GST control).

As to CATTTG, the binding signal is 1.27 fold enrichment (6-mer frequency, TF over GST control).

On to GCACTT, for which the binding signal is 1.79 fold enrichment (6-mer frequency, TF over GST control).

As to TCACTC, the binding signal is 1.27 fold enrichment (6-mer frequency, TF over GST control).

In the case of CCCGCT, the binding signal was 1.48 fold enrichment (6-mer frequency, TF over GST control).

For ATTAAT, the binding signal is 1.2 fold enrichment (6-mer frequency, TF over GST control).
